# Test results taken from PubChem BioAssay (NCATS).
# Records with an inconclusive call do not appear. Entries that show only a call come without a potency. Activity calls are given as the source filed them. Unless noted, calls follow the shape of the dose curve; as a rule, active = well fitted inhibition curve with a large enough effect; inconclusive = small, poorly fitted or top-dose-only effect; inactive = flat fitted curve, though single readings scatter.
# Legend:
# [1] = qHTS profiling for inhibitors of Plasmodium falciparum proliferation (AID 504749); as to all read-outs here: nearly all actives have a fitted effect of over 60% in size; details: P. falciparum in erythrocytes, SYBR Green DNA, 72 h; for activity, negative = inhibition: at 28.7 µM (top of the series)
# Summary of the method: (§1)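 SYBR Green fluorescence of parasite DNA, read after lysis and overnight dark incubation, measured growth over 72 h in erythrocyte culture at 0.3% parasitemia and 2.5% hematocrit. Data normalised to DMSO and 0.29 uM artemisinin, with plate-drift correction.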
# 3D7 = assay: as above; details: P. falciparum in erythrocytes, SYBR Green DNA, 72 h; series mostly up to 28.7 µM
# Summary of the method: as §1
# 7G8 = assay: as above; details: P. falciparum in erythrocytes, SYBR Green DNA, 72 h; series mostly up to 28.7 µM
# Summary of the method: as §1
# AA1029 = assay: as above; details: P. falciparum in erythrocytes, SYBR Green DNA, 72 h; series mostly up to 28.7 µM
# Summary of the method: as §1
# AS120 = assay: as above; details: P. falciparum in erythrocytes, SYBR Green DNA, 72 h; series mostly up to 28.7 µM
# Summary of the method: as §1
# ATS189 = assay: as above; details: P. falciparum in erythrocytes, SYBR Green DNA, 72 h; series mostly up to 28.7 µM
# Summary of the method: as §1
# ATS95 = assay: as above; details: P. falciparum in erythrocytes, SYBR Green DNA, 72 h; series mostly up to 28.7 µM
# Summary of the method: as §1
# C2A = assay: as above; details: P. falciparum in erythrocytes, SYBR Green DNA, 72 h; series mostly up to 28.7 µM
# Summary of the method: as §1
# CP185 = assay: as above; details: P. falciparum in erythrocytes, SYBR Green DNA, 72 h; series mostly up to 28.7 µM
# Summary of the method: as §1
# CP191 = assay: as above; details: P. falciparum in erythrocytes, SYBR Green DNA, 72 h; series mostly up to 28.7 µM
# Summary of the method: as §1
# CP192 = assay: as above; details: P. falciparum in erythrocytes, SYBR Green DNA, 72 h; series mostly up to 28.7 µM
# Summary of the method: as §1
# CP194 = assay: as above; details: P. falciparum in erythrocytes, SYBR Green DNA, 72 h; series mostly up to 28.7 µM
# Summary of the method: as §1
# CP201 = assay: as above; details: P. falciparum in erythrocytes, SYBR Green DNA, 72 h; series mostly up to 28.7 µM
# Summary of the method: as §1
# CP211 = assay: as above; details: P. falciparum in erythrocytes, SYBR Green DNA, 72 h; series mostly up to 28.7 µM
# Summary of the method: as §1
# CP215 = assay: as above; details: P. falciparum in erythrocytes, SYBR Green DNA, 72 h; series mostly up to 28.7 µM
# Summary of the method: as §1
# [2] = qHTS drug screen for cell cycle checkpoint inhibitors in PARPi-resistant BRCA-mutant ovarian cancer cell lines. (AID 1963452; calls by dose curve); details: PEO1/OlaR viability, CellTiter-Glo luminescence, 96 h; for Z-AUC: stronger effect = lower value
# Summary of the method: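 PEO1, PEO4 and PEO1/OlaR ovarian cancer cells, 600 per well, exposed 96 h at 37C to a dilution series. Viability read by CellTiter-Glo luminescence, normalized to DMSO and empty wells; activity summarized as Z-AUC.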
# [3] = measured here: PEO1 parental Z-AUC
# Potency is read from the fitted curve at half-maximal effect.
smiles,measurement,setting,value
Cc1ccc(Cl)c(O)c1,"activity, negative = inhibition",[1]; parasite line A,9.64% (inactive)
same,"activity, negative = inhibition",[1]; parasite line B,15% (inactive)
same,Potency,3D7,inactive
same,Potency,7G8,inactive
same,Potency,AA1029,inactive
same,Potency,AS120,inactive
same,Potency,ATS189,inactive
same,Potency,ATS95,inactive
same,Potency,C2A,inactive
same,Potency,CP185,inactive
same,Potency,CP191,inactive
same,Potency,CP192,inactive
same,Potency,CP194,inactive
same,outcome,CP201,inactive
same,Potency,CP211,inactive
same,Potency,CP215,inactive
CCCN1CCO[C@@H]2c3cc(O)ccc3OC[C@H]21,Z-AUC,[2],0.538 (inactive)
same,Z-AUC,[2]; [3],0.85
same,Z-AUC,[2]; measured here: PEO4 Z-AUC,0.552
c1ccc(C2(c3ccccc3)CC2C2=NCCN2)cc1 (stereo not given),"activity, negative = inhibition",[1]; parasite line A,-23% (inactive)
same,"activity, negative = inhibition",[1]; parasite line B,-12.8% (inactive)
same,Potency,3D7,inactive
same,Potency,AA1029,inactive
same,Potency,AS120,inactive
same,Potency,ATS189,inactive
same,Potency,ATS95,inactive
same,Potency,C2A,inactive
same,Potency,CP185,inactive
same,Potency,CP192,inactive
same,Potency,CP194,inactive
same,outcome,CP201,inactive
same,Potency,CP211,inactive
same,Potency,CP215,inactive
CCCCCCCCCC(CC)c1ccc(S(=O)(=O)O)cc1 (stereo not given),"activity, negative = inhibition",[1]; parasite line A,4.98% (inactive)
same,"activity, negative = inhibition",[1]; parasite line B,0.132% (inactive)
same,Potency,3D7,inactive
same,Potency,7G8,inactive
same,Potency,AA1029,inactive
same,Potency,AS120,inactive
same,Potency,ATS189,inactive
same,Potency,ATS95,inactive
same,Potency,C2A,inactive
same,Potency,CP185,inactive
same,Potency,CP191,inactive
same,Potency,CP192,inactive
same,Potency,CP194,inactive
same,outcome,CP201,inactive
same,Potency,CP211,inactive
same,Potency,CP215,inactive
CC[N+]1(CCOC(=O)C(O)(c2ccccc2)c2ccccc2)CCCCC1,"activity, negative = inhibition",[1]; parasite line A,-23.7% (inactive)
same,"activity, negative = inhibition",[1]; parasite line B,-20.1% (inactive)
same,Potency,3D7,inactive
same,Potency,AS120,inactive
same,Potency,ATS189,inactive
same,Potency,ATS95,inactive
same,Potency,C2A,inactive
same,Potency,CP191,inactive
same,Potency,CP192,inactive
same,Potency,CP194,inactive
same,outcome,CP201,inactive
same,Potency,CP211,inactive
same,Potency,CP215,inactive
CC(=O)Nc1ccc(OC[C@](C)(O)C(=O)Nc2ccc([N+](=O)[O-])c(C(F)(F)F)c2)cc1,Z-AUC,[2],-0.618 (inactive)
same,Z-AUC,[2]; [3],-0.737
same,Z-AUC,[2]; measured here: PEO4 Z-AUC,-0.359
C/C=C(/C)C(=O)O[C@H]1C(C)=C2[C@H]([C@@H]1OC(=O)CCCCCCC)[C@@](C)(OC(C)=O)C[C@H](OC(=O)CCC)[C@@]1(O)[C@H]2OC(=O)[C@@]1(C)O,Potency,[2],0.0098 µM (active)
same,Z-AUC,[2]; [3],-2.42
same,Z-AUC,[2]; measured here: PEO4 Z-AUC,-2.66
CN[C@@H]1C[C@@H](c2ccc(Cl)c(Cl)c2)c2ccccc21,Potency,3D7,inactive
same,Potency,7G8,10 µM (active)
same,Potency,ATS189,inactive
same,Potency,C2A,inactive
same,Potency,CP191,inactive
same,Potency,CP192,inactive
same,outcome,CP201,inactive
CCCCCCCCCCCCCCCC[N+](C)(C)C,Potency,[1]; parasite line A,11.2 µM (active)
same,Potency,3D7,8.91 µM (active)
same,Potency,7G8,11.2 µM (active)
same,Potency,AS120,11.2 µM (active)
same,Potency,C2A,8.91 µM (active)
same,Potency,CP211,13.5 µM (active)
C[C@](O)(COc1ccc(C#N)cc1)C(=O)Nc1ccc(C#N)c(C(F)(F)F)c1,Z-AUC,[2],0.66 (inactive)
same,Z-AUC,[2]; [3],0.716
same,Z-AUC,[2]; measured here: PEO4 Z-AUC,0.592
COC(=O)c1cncn1C(C)c1ccccc1 (stereo not given),Potency,CP192,inactive
same,Potency,CP194,inactive
same,outcome,CP201,inactive
same,Potency,CP211,inactive
same,Potency,CP215,inactive
Clc1ccccc1C(c1ccccc1)(c1ccccc1)n1cccn1,Z-AUC,[2],0.364 (inactive)
same,Z-AUC,[2]; [3],0.863
same,Z-AUC,[2]; measured here: PEO4 Z-AUC,1.14
Cc1cc(O)ccc1Cl,"activity, negative = inhibition",[1]; parasite line A,4.69% (inactive)
same,"activity, negative = inhibition",[1]; parasite line B,-0.29% (inactive)
same,Potency,3D7,inactive
same,Potency,AA1029,inactive
same,Potency,AS120,inactive
same,Potency,ATS189,inactive
same,Potency,ATS95,inactive
same,Potency,C2A,inactive
same,Potency,CP185,inactive
same,Potency,CP191,inactive
same,Potency,CP192,inactive
same,Potency,CP194,inactive
same,outcome,CP201,inactive
same,Potency,CP211,inactive
same,Potency,CP215,inactive
O=C(Oc1ccc([N+](=O)[O-])cc1)N1CCN(Cc2cccc(Oc3ccccc3)c2)CC1,Z-AUC,[2],1.13 (inactive)
same,Z-AUC,[2]; [3],1.12
same,Z-AUC,[2]; measured here: PEO4 Z-AUC,1.4
